# In PubChem BioAssay (Tox21):
# Results filed as inconclusive are left out. A call without a number means that no potency is given here. Values without a mark were called inactive. Calls of active or inactive are those of the source. Unless noted, calls come from the whole dose curve; as a rule, active = well fitted curve in the direction sought with a large enough effect in the repeat runs; inconclusive = weak or mixed curves; inactive = no such curve, though single readings can be large; an effect the other way counts as inactive or inconclusive.
# Legend:
# [1] = test system: thyroid hormone receptor (rat, GH3 cells); assay: qHTS assay to identify small molecule agonists of the thyroid receptor (TR) signaling pathway (AID 743066; calls by dose curve)
# [2] = qHTS assay to identify small molecule antagonists of the estrogen receptor alpha (ER-alpha) signaling pathway using the BG1 cell line - cell viability counter screen (AID 743081);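 note: compound given together with 17beta-estradiol as the ER stimulus; series mostly up to about 70 µM; nearly all actives have a fitted effect of over 45% in size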
# [3] = target: Aromatase (Homo sapiens) (UniProt P11511); assay: qHTS assay to identify aromatase inhibitors (AID 743083); note: series mostly up to about 70 µM; nearly all actives have a fitted effect of over 55% in size
# [4] = qHTS assay to identify aromatase inhibitors - cell viability counter screen (AID 743084);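 note: cells stimulated with testosterone during compound exposure; nearly all actives have a fitted effect of over 55% in size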
# [5] = target: Aryl hydrocarbon receptor (Homo sapiens) (UniProt P35869); assay: qHTS assay to identify small molecule that activate the aryl hydrocarbon receptor (AhR) signaling pathway (AID 743085);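 note: HG2L7.5c1 human HepG2 liver cells with stably integrated DRE-driven firefly reporter; series mostly up to about 70 µM; nearly all actives have a fitted effect of over 15% in size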
# Procedure, shortened: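 Measured in HG2L7.5c1 cells: CellTiter-Fluor signal (30 min incubation, 37C) for viability, then luciferase luminescence (30 min, room temperature). Compound contact time was 24 h at 37C, following a 5 h pre-incubation.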
# [6] = target: Peroxisome proliferator-activated receptor gamma (Homo sapiens) (UniProt P37231); assay: qHTS assay to identify small molecule agonists of the peroxisome proliferator-activated receptor gamma (PPARg) signaling pathway (AID 743094; active = well fitted activation curve with a large enough effect in the signal ratio in the repeat runs, not every such curve was filed as active; the % refers to the signal ratio)
# Procedure, shortened: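 Fluorescence-based beta-lactamase readout in HEK293H PPARg UAS-bla cells after 17 h compound exposure (37C) and 1 h B/G FRET substrate incubation at room temperature.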
# [7] = target: Peroxisome proliferator-activated receptor gamma (Homo sapiens) (UniProt P37231); assay: qHTS assay to identify small molecule antagonists of the peroxisome proliferator-activated receptor gamma (PPARg) signaling pathway (AID 743191; calls by dose curve; note: series mostly up to about 63 µM; nearly all actives have a fitted effect of over 30% in size)
# Procedure, shortened: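 GeneBLAzer PPARg UAS-bla HEK293H cells carrying a UAS-driven beta-lactamase reporter were plated at 3000 cells/well, preincubated 5 h at 37C, then given compound for 17 h at 37C; LiveBLAzer B/G FRET substrate was read after 1 h at room temperature.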
# [8] = qHTS assay to identify small molecule antagonists of the peroxisome proliferator-activated receptor gamma (PPARg) signaling pathway - cell viability counter screen (AID 743194); note: nearly all actives have a fitted effect of over 55% in size
# Procedure, shortened: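 PPARg-UAS-bla HEK293H cells were plated, rested 5 h at 37 C, then treated with compounds plus rosiglitazone (50 nM final) for 17 h at 37 C; viability was then read by CellTiter-Glo luminescence after 30 min at room temperature.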
# [9] = qHTS assay for small molecule agonists of the antioxidant response element (ARE) signaling pathway (AID 743202; active = well fitted activation curve with a large enough effect in the signal ratio in the repeat runs, not every such curve was filed as active; the % refers to the signal ratio; note: potency is the fitted concentration of half-maximal effect)
# Procedure, shortened: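 Following a 16 h, 37 C exposure of reporter HepG2 cells (ARE-driven beta-lactamase, 2,000 cells/well) to compounds, FRET substrate was applied for 2 h at room temperature and fluorescence intensity recorded.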
# [10] = qHTS assay for small molecule agonists of the antioxidant response element (ARE) signaling pathway - cell viability counter screen (AID 743203; calls by dose curve; note: nearly all actives have a fitted effect of over 55% in size)
# Procedure, shortened: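 Parallel cytotoxicity read-out for the ARE-bla screen: HepG2 reporter cells, 16 hrs with compounds, then CellTiter-Glo luminescence.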
# [11] = qHTS assay for small molecule activators of the heat shock response signaling pathway - cell viability counter screen (AID 743209); note: nearly all actives have a fitted effect of over 50% in size
# Procedure, shortened: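 To flag cytotoxic compounds, HSE-bla HeLa cells plated at 1500 cells/well were dosed for 5 h at 37 C, followed by the reporter FRET read and then CellTiter-Glo, with luminescence recorded 30 min after reagent addition.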
# [12] = qHTS assay for small molecule activators of the heat shock response signaling pathway (AID 743210; active = well fitted activation curve with a large enough effect in the signal ratio in the repeat runs, with a control signal flat, not every such curve was filed as active; the % refers to the signal ratio; note: series mostly up to about 63 µM)
# Procedure, shortened: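 Heat shock element–beta-lactamase HeLa reporter cells; qHTS with compounds for 5 h at 37 C; detection by FRET substrate fluorescence after 2.5 h at RT.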
# [13] = qHTS assay to identify small molecule agonists of the peroxisome proliferator-activated receptor delta (PPARd) signaling pathway - cell viability counter screen (AID 743211); note: nearly all actives have a fitted effect of over 55% in size
# Procedure, shortened: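 Following 5 h plating at 37 C and 5% CO2, PPARd UAS-bla HEK293H cells took up test compounds for 17 h. Viability was quantified by luminescence 30 min after CellTiter-Glo addition at room temperature.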
# [14] = target: Peroxisome proliferator-activated receptor delta (Homo sapiens) (UniProt Q03181); assay: qHTS assay to identify small molecule agonists of the peroxisome proliferator-activated receptor delta (PPARd) signaling pathway (AID 743212; calls by dose curve)
# Procedure, shortened: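 Beta-lactamase reporter read by fluorescence (LiveBLAzer B/G FRET, 2 h, room temperature). Test agents, in DMSO, incubated at 37 C with PPARd-bla HEK293H cells.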
# [15] = qHTS assay to identify small molecule antagonists of the estrogen receptor alpha (ER-alpha) signaling pathway - cell viability counter screen (AID 743074; calls by dose curve;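 note: HEK293 cells carrying ER-alpha-UAS-bla reporter stimulated with 17beta-estradiol; nearly all actives have a fitted effect of over 45% in size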)
# [16] = qHTS assay to identify small molecule that activate the aryl hydrocarbon receptor (AhR) signaling pathway - cell viability counter screen (AID 743086);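 note: HepG2 liver cells carrying the AhR DRE luciferase reporter; series mostly up to about 70 µM; nearly all actives have a fitted effect of over 45% in size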
# Procedure, shortened: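 HepG2-AhR-luc (HG2L7.5c1) cells, 4000/well, were preincubated 5 h at 37C, exposed to compound in qHTS format for 24 hr at 37C, then given CellTiter-Fluor for 30 min; viability was read as fluorescence in the reporter wells.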
# [17] = target: Estrogen receptor (Homo sapiens) (UniProt P03372); assay: qHTS assay to identify small molecule agonists of the estrogen receptor alpha (ER-alpha) signaling pathway (AID 743075; calls by dose curve;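 note: HEK293 GripTite cells with ER-alpha and UAS-driven beta-lactamase reporter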)
# [18] = target: Estrogen receptor (Homo sapiens) (UniProt P03372); assay: qHTS assay to identify small molecule agonists of the estrogen receptor alpha (ER-alpha) signaling pathway using the BG1 cell line (AID 743079); note: nearly all actives have a fitted effect of over 20% in size
# [19] = qHTS assay to identify small molecule antagonists of the estrogen receptor alpha (ER-alpha) signaling pathway using the BG1 cell line (AID 743080; calls by dose curve;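 note: BG1 cells stimulated with 17beta-estradiol alongside compound; series mostly up to about 70 µM; nearly all actives have a fitted effect of over 25% in size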)
# Procedure, shortened: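 Quantitative HTS on the Tox21 10K library: BG1 cells with endogenous ER-alpha and ERE-luciferase reporter, 17beta-estradiol stimulation, 21.5 h compound exposure, luminescence endpoint with parallel fluorescence cytotoxicity counter-read.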
# [20] = target: Estrogen receptor (Homo sapiens) (UniProt P03372); assay: qHTS assay to identify small molecule antagonists of the estrogen receptor alpha (ER-alpha) signaling pathway (AID 743069; active = well fitted curve in the direction sought with a large enough effect in the signal ratio in the repeat runs, not every such curve was filed as active; the % refers to the signal ratio)
# Procedure, shortened: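 A 17beta-estradiol challenge was applied right after compound transfer to ER-alpha-UAS-bla HEK293 cells previously kept in charcoal-stripped serum. Plates stood 18 hr at 37C and 5% CO2; fluorescence was read following 2 hr FRET substrate loading at room temperature.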
# Chain of Peroxisome proliferator-activated receptor gamma (Homo sapiens) (P37231 whole entry, looked up): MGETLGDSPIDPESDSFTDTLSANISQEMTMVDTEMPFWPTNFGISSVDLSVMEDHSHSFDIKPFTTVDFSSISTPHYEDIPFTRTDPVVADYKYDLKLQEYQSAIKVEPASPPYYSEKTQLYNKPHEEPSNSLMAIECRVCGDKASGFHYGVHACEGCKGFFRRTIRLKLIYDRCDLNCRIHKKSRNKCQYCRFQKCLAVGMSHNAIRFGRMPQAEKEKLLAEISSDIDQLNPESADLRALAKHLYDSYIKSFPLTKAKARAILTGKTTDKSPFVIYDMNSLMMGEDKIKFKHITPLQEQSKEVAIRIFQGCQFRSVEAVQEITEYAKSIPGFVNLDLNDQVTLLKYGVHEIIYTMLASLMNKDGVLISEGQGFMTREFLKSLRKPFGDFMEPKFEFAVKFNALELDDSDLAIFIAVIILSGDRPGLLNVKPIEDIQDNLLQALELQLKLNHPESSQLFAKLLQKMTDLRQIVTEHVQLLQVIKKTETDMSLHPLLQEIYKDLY
# Chain of Peroxisome proliferator-activated receptor delta (Homo sapiens) (Q03181 whole entry, looked up): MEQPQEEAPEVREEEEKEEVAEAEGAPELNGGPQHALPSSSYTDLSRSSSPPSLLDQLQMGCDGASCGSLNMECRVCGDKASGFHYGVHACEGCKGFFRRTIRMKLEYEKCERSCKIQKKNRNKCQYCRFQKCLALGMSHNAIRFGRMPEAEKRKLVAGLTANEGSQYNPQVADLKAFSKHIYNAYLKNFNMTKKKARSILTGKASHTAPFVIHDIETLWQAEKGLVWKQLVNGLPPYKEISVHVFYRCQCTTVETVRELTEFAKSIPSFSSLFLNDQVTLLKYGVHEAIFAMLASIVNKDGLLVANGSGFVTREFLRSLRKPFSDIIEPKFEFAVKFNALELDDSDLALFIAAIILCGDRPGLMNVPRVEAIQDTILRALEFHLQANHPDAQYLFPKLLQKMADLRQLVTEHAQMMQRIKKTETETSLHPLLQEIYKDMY
# Chain of Aryl hydrocarbon receptor (Homo sapiens) (P35869 whole entry, looked up): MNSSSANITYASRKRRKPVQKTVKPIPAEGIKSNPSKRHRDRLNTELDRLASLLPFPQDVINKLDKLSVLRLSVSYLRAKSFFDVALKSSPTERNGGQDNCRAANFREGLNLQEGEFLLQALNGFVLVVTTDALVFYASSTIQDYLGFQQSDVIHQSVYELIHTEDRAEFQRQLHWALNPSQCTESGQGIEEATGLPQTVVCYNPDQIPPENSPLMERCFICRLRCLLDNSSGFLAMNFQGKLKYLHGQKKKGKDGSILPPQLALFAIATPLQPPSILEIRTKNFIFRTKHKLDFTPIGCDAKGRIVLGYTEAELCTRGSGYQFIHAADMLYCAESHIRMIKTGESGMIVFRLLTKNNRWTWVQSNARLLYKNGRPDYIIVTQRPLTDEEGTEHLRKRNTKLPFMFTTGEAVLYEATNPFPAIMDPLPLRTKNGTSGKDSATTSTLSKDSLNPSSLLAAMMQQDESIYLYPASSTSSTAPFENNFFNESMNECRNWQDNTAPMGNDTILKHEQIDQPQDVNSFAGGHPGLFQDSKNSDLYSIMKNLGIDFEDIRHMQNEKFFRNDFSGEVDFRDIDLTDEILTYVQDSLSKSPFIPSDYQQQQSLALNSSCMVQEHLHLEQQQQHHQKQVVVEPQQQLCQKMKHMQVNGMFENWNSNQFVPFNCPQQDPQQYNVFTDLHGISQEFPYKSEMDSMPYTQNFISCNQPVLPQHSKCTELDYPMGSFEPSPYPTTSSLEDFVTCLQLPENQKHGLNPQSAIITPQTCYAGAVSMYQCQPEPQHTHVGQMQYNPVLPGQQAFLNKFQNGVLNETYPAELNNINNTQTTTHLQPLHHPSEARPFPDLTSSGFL
# Chain of Estrogen receptor (Homo sapiens) (P03372 whole entry, looked up): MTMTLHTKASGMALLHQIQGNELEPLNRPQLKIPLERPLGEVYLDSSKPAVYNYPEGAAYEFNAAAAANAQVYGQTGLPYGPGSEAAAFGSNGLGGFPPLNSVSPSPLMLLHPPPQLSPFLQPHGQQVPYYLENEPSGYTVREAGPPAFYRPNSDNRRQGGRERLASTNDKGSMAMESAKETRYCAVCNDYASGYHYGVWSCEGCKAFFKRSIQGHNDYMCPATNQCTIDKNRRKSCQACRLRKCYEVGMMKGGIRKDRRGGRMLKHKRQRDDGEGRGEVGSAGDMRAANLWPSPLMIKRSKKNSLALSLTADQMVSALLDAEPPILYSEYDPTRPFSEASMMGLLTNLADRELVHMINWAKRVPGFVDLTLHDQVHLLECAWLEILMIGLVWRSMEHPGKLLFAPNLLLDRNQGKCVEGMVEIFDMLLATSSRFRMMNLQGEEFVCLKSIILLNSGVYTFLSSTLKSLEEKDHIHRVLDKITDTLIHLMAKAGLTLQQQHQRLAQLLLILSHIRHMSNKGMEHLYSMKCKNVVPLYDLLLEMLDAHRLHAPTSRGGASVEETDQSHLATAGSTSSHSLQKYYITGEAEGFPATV
# Chain of Aromatase (Homo sapiens) (P11511 whole entry, looked up): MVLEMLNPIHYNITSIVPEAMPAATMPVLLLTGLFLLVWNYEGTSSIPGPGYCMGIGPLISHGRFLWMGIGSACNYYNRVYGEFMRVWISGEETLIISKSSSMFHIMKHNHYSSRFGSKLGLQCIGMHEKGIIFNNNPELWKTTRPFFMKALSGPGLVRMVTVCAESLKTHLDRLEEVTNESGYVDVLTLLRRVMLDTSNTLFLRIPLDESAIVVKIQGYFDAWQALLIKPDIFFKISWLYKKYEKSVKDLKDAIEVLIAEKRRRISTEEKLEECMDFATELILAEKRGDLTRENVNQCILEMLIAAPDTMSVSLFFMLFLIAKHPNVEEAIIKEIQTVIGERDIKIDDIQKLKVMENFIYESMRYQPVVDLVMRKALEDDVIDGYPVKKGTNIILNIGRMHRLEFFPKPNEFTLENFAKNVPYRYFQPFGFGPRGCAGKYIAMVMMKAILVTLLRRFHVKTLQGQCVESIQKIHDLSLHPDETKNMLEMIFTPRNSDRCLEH
SMILES,outcome [1],Potency [2],Potency [3],Potency [4],Potency [5],Potency [6],Potency [7],Potency [8],Potency [9],Potency [10],outcome [11],outcome [12],Potency [13],Potency [14],outcome [15],Potency [16],Potency [17],Potency [18],Potency [19],Potency [20]
O=C(OC1C[C@H]2CC[C@@H](C1)[N+]21CCCC1)C(O)(c1ccccc1)c1ccccc1 (stereo not given in full),inactive,inactive,inactive,inactive,inactive,inactive,inactive,inactive,inactive,inactive,inactive,inactive,inactive,inactive,–,–,–,–,–,–
C[C@H](CN1CCCC1)C(=O)c1ccc(C(F)(F)F)cc1,inactive,–,inactive,inactive,inactive,inactive,–,inactive,–,inactive,inactive,inactive,–,inactive,inactive,inactive,–,–,–,–
CCOCCn1c(N2CCCN(C)CC2)nc2ccccc21,inactive,inactive,–,inactive,inactive,–,–,–,inactive,inactive,inactive,inactive,inactive,inactive,–,inactive,–,–,–,–
C=CC(C)(O)CC/C=C(/C)CCC=C(C)C (stereo not given),inactive,inactive,–,inactive,inactive,inactive,–,inactive,–,inactive,inactive,inactive,inactive,inactive,inactive,–,–,–,–,–
Cc1cccc(C)c1NC(=O)CN1CCCC1,inactive,inactive,inactive,inactive,–,inactive,inactive,inactive,inactive,inactive,inactive,inactive,inactive,–,inactive,inactive,–,–,–,–
Cc1c(Nc2ncccc2C(=O)O)cccc1C(F)(F)F,inactive,inactive,–,inactive,–,–,–,inactive,–,inactive,inactive,inactive,inactive,–,inactive,inactive,–,–,–,–
CC(=O)Nc1ccccc1O,inactive,inactive,inactive,inactive,–,–,–,–,27.3 µM (active),inactive,inactive,inactive,inactive,–,inactive,inactive,–,–,–,–
CCCCCCCCS,inactive,inactive,inactive,inactive,inactive,inactive,inactive,inactive,inactive,inactive,inactive,inactive,inactive,inactive,–,inactive,inactive,inactive,inactive,–
[O-][n+]1ccc(Cl)cc1,inactive,inactive,–,–,–,–,–,inactive,inactive,inactive,inactive,inactive,inactive,inactive,inactive,inactive,–,–,–,–
CC(C(=O)O)c1ccc(/C=C2\CCCCC2=O)cc1 (stereo not given),inactive,inactive,inactive,inactive,–,–,inactive,inactive,29.8 µM (active),inactive,inactive,inactive,inactive,inactive,inactive,inactive,–,–,–,–
CC/C=C/CCO,inactive,inactive,–,–,–,–,–,inactive,–,inactive,inactive,inactive,inactive,–,inactive,inactive,–,–,–,–
NC(=O)c1cc[n+](CC2=C(C(=O)[O-])N3C(=O)[C@@H](NC(=O)Cc4cccs4)[C@H]3SC2)cc1,–,inactive,inactive,inactive,inactive,inactive,inactive,inactive,–,inactive,inactive,inactive,inactive,inactive,inactive,inactive,inactive,inactive,inactive,inactive
CCc1c(C)[nH]c2c1C(=O)C(CN1CCOCC1)CC2 (stereo not given),inactive,inactive,–,–,–,–,–,inactive,inactive,inactive,inactive,–,inactive,inactive,inactive,inactive,–,–,–,–
Nc1nc(Cl)nc2c1ncn2[C@H]1C[C@H](O)[C@@H](CO)O1,inactive,inactive,inactive,inactive,inactive,–,–,inactive,inactive,inactive,inactive,inactive,inactive,–,inactive,–,–,–,–,–
Sc1nc(S)nc(S)n1,inactive,inactive,inactive,inactive,inactive,–,–,inactive,–,inactive,inactive,inactive,–,inactive,inactive,–,–,–,–,–
CC(C)(O)C(=O)O,inactive,inactive,–,–,–,–,–,inactive,inactive,inactive,inactive,inactive,inactive,inactive,inactive,inactive,–,–,–,–
O=[N+]([O-])c1ccc(Cl)cc1Cl,inactive,inactive,inactive,inactive,inactive,inactive,inactive,inactive,–,inactive,inactive,inactive,–,inactive,–,inactive,–,–,–,–
CCCN(C1CCN(C(=O)C2CCNCC2)CC1)[C@@H]1CCc2ccc(OC)cc2C1,inactive,–,inactive,inactive,inactive,inactive,inactive,inactive,–,–,inactive,inactive,–,inactive,–,inactive,–,–,–,–
O=C(O)COCC(=O)O,inactive,inactive,inactive,inactive,inactive,inactive,–,inactive,inactive,inactive,inactive,inactive,inactive,–,–,inactive,–,–,–,–
